Laboratory results as given in PubChem BioAssay.
Calls of active or inactive are those of the source.

Experiments:
Albumin (Bos taurus) = Albumin (Bos taurus) (UniProt P02769); assay: bovine serum albumin binders on microarray, profiling panel, artefact control for SMM control protein annotation, biochemical, small-molecule microarray, Alexa647 label, 635/667 nm fluorescence (AID 1118); conditions: BSA-A647 binding, fluorescence 635 nm, higher = more signal;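 also: score merges 667 nm emission intensity and signal-to-noise per printed compound spot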
Sequence of Albumin (Bos taurus) (P02769 whole entry, looked up): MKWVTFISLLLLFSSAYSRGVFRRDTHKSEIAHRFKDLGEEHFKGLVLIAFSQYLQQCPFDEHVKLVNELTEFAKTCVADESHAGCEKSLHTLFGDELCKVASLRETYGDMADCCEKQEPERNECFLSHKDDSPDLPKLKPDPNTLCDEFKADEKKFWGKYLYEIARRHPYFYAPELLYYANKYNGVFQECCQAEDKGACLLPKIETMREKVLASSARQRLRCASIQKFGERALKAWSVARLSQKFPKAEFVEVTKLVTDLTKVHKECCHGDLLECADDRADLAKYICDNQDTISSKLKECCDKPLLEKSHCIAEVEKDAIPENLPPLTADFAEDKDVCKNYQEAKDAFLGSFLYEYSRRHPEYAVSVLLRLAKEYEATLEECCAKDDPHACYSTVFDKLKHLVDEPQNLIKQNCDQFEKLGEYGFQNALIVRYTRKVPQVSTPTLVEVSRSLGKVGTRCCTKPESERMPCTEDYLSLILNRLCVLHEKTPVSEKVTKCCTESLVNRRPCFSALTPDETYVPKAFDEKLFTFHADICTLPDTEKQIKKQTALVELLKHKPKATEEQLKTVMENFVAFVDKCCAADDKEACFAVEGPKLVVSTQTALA

[1] = small-molecule microarray binders of probe aXIP, primary screen, biochemical, NeuroSMM set, 635/667 nm fluorescence (AID 1119); conditions: higher = more signal, called active from +8 up or from −8 down;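 also: probe is the protein aXip251-270 applied at 1 µg/mL to compound-printed slides; binding of probe to printed compounds measured as 667 nm fluorescence plus signal to noise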
[2] = small-molecule binders of probe aNOTCH3, primary screen, biochemical, small-molecule microarray, 635/667 nm fluorescence (AID 1120); conditions: higher = more signal;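 also: probe is a biotin-tagged antibody raised against NOTCH3 rather than NOTCH3 protein; score merges spot fluorescence near 667 nm with spot signal to noise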
[3] = small-molecule binders of probe aNOTCH2, primary screen, biochemical, small-molecule microarray, 635/667 nm fluorescence (AID 1121); conditions: higher = more signal;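 also: score merges feature fluorescence read at 667 nm with its signal to noise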
[4] = molecular target: Carbonic anhydrase 2 (Homo sapiens) (UniProt P00918); assay: CAII small-molecule binders, profiling panel, biochemical, small-molecule microarray, Alexa647-labelled CAII (AID 1122); conditions: CAII-A647 binding fluorescence, higher = more signal
[5] = COS7 lysate on small-molecule microarray, probe aHis, 635 nm (AID 1123); conditions: COS7 cell lysate, fluorescence, higher = more signal;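 also: z-score combines 667nm fluorescence intensity with signal-to-noise per printed compound spot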
[6] = compound binding in COS7 lysate, probe aLAP1, primary screen, cell lysate, small-molecule microarray (AID 1124); conditions: probe aLAP1, fluorescence, higher = more signal;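 also: lysate comes from COS7 cells expressing LAP1 and is applied at 0.3 µg/mL; score merges spot fluorescence near 667 nm with signal-to-noise over triplicate slides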
Sam68 (KHDRBS1) = assay: Sam68 small-molecule binders, primary screen, biochemical, small-molecule microarray, 635 nm fluorescence (AID 1125); conditions: small-molecule microarray binding, higher = more signal;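 also: score merges 667 nm channel intensity with signal to noise over triplicate slides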
[7] = system: Chordin-like protein 2 (CHRDL2); assay: CHRDL2 small-molecule binders, primary screen, biochemical, small-molecule microarray, 635 nm fluorescence (AID 1126); conditions: small-molecule microarray binding, fluorescence 635 nm; higher = more signal;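 also: printed compound slides probed with Chrdl2 protein at 4 µg/mL for 1 h at 4 C; score merges 667 nm emission intensity with signal to noise over three replicate slides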
[8] = molecular target: Concanavalin-A (Canavalia ensiformis) (UniProt P02866); assay: ConA small-molecule binders, primary screen, artefact control for SMM control protein annotation, biochemical, small-molecule microarray, Alexa647 label, 635 nm (AID 1127); conditions: ConA-A647 binding fluorescence, higher = more signal;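 also: z combines 667 nm emission intensity with signal-to-noise across three replicate slides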
Sequence of Concanavalin-A (Canavalia ensiformis) (P02866 whole entry, looked up): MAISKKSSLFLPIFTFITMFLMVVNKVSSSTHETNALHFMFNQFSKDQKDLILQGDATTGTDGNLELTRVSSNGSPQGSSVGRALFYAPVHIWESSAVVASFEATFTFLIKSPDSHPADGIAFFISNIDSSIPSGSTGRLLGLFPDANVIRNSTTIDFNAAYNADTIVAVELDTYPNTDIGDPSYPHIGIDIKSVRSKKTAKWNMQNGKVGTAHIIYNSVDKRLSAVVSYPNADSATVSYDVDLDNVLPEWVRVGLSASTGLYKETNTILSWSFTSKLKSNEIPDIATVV

[9] = anti-His antibody binders, primary screen, artefact control for SMM control protein annotation, biochemical, small-molecule microarray, 635 nm fluorescence (AID 1128); conditions: anti-His Alexa647 antibody binding, higher = more signal;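 also: score merges feature fluorescence with signal-to-noise for each printed compound spot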
[10] = system: Human papillomavirus type 1a E7 protein (residues 1-88); assay: HPV1a E7 small-molecule binders, primary screen, biochemical, small-molecule microarray, residues 1-88, 635 nm (AID 1129); conditions: small-molecule microarray binding, fluorescence 635 nm; higher = more signal
[11] = molecular target: Focal adhesion kinase 1 (Homo sapiens) (UniProt Q05397); assay: small-molecule microarray binders of FAK, primary screen, biochemical, 635/667 nm fluorescence, BSA, DTT (AID 1130); conditions: PTK2 binding, 635 nm fluorescence, higher = more signal;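 also: composite of spot emission at 667 nm and signal to noise over triplicate slides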
Sequence of Focal adhesion kinase 1 (Homo sapiens) (Q05397 whole entry, looked up): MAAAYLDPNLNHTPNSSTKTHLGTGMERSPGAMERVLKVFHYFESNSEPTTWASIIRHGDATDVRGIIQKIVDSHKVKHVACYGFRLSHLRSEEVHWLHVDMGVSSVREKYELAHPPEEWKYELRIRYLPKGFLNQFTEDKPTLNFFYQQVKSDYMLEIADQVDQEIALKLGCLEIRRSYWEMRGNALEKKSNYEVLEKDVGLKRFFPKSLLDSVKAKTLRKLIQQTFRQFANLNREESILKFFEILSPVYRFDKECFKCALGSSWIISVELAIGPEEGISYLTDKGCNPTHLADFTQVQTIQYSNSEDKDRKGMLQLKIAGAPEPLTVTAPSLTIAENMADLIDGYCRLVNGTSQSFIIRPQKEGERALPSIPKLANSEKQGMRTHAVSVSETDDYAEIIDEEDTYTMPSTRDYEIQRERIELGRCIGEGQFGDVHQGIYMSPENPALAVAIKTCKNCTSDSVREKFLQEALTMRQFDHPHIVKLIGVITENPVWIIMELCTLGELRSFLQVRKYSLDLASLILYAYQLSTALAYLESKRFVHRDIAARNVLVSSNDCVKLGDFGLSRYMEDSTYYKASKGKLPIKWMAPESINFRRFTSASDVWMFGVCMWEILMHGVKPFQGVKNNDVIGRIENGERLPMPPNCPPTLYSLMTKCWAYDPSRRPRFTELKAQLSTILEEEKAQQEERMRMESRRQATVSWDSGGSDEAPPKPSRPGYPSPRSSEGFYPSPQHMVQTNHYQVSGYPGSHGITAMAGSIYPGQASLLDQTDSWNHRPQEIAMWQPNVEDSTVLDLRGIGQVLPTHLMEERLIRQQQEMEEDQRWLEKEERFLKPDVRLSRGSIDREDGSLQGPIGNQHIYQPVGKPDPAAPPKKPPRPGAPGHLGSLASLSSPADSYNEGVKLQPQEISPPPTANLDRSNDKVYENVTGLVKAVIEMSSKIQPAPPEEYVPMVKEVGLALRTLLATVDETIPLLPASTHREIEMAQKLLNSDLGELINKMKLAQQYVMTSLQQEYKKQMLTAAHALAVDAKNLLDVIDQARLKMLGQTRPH

[12] = system: Fibrinogen (Alexa647-labelled); assay: fibrinogen binders on compound microarrays, profiling panel, artefact control for SMM control-protein annotation, biochemical, small-molecule microarray, 635/667 nm fluorescence (AID 1131); conditions: fibrinogen-A647 binding fluorescence, higher = more signal;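 also: z-score merges 667 nm fluorescence with per-spot signal-to-noise over triplicate slides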
[13] = molecular target: Follistatin (Homo sapiens) (UniProt P19883); assay: follistatin binders on small-molecule microarrays, primary screen, biochemical, small-molecule microarray, 635/667 nm fluorescence (AID 1132); conditions: FST binding, 635 nm fluorescence, higher = more signal
Sequence of Follistatin (Homo sapiens) (P19883 whole entry, looked up): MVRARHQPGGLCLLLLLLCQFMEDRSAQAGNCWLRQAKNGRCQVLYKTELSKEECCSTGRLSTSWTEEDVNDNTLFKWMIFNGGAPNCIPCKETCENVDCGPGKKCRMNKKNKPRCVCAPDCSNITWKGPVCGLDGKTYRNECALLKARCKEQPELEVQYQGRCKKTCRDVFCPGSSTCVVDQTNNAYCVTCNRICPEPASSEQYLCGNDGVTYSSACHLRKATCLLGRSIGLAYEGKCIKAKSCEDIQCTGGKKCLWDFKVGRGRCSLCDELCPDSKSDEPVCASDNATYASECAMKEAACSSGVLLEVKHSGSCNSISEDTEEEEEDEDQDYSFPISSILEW

[14] = molecular target: Fibroblast growth factor 2 (Homo sapiens) (UniProt P09038); assay: FGF2 binders on small-molecule microarrays, primary screen, biochemical, small-molecule microarray, 635/667 nm fluorescence (AID 1133); conditions: small-molecule microarray binding, FGF2, fluorescence 635/667; higher = more signal
Sequence of Fibroblast growth factor 2 (Homo sapiens) (P09038 whole entry, looked up): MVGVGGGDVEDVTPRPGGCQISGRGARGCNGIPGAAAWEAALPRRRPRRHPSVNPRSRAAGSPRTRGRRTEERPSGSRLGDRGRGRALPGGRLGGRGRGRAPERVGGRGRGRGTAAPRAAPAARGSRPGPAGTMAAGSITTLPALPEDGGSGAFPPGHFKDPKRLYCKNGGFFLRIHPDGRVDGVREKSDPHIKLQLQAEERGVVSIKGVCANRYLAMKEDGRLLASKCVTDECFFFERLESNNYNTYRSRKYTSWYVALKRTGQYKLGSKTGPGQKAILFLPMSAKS

[15] = mitochondrial membrane potential change in A549 cells, profiling panel, cell-based, JC-1 fluorescence, basal, 24 h, 100 nL (AID 1138); conditions: higher = more signal;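 also: A549 lung adenocarcinoma cells under basal conditions with no added stimulus; test concentration not given here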
Lefty1 = Lefty1 binders on small-molecule microarrays, primary screen, biochemical, small-molecule microarray, 635/667 nm fluorescence (AID 1139); conditions: small-molecule microarray binding, fluorescence 635/667; higher = more signal
[16] = system: wheat germ agglutinin (Triticum aestivum), Alexa647-labelled; assay: wheat germ agglutinin binders on compound microarrays, profiling panel, artefact control for SMM control-protein annotation, biochemical, small-molecule microarray, 635/667 nm fluorescence (AID 1140); conditions: WGA-A647 binding, 635 nm fluorescence, higher = more signal;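 also: score merges 667 nm feature emission with signal to noise over triplicate slides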
[17] = molecular target: Luciferin 4-monooxygenase (Photinus pyralis) (UniProt P08659); assay: firefly luciferase enzyme inhibitors, primary screen, biochemical, luminescence, purified enzyme, 2006 set (AID 1141); conditions: SteadyGlo luminescence, 30 min, higher = more signal, called active from +8 up or from −8 down;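 also: cell-free assay with purified firefly luciferase at 100 ng per well in PBS; test concentration not given here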
Sequence of Luciferin 4-monooxygenase (Photinus pyralis) (P08659 whole entry, looked up): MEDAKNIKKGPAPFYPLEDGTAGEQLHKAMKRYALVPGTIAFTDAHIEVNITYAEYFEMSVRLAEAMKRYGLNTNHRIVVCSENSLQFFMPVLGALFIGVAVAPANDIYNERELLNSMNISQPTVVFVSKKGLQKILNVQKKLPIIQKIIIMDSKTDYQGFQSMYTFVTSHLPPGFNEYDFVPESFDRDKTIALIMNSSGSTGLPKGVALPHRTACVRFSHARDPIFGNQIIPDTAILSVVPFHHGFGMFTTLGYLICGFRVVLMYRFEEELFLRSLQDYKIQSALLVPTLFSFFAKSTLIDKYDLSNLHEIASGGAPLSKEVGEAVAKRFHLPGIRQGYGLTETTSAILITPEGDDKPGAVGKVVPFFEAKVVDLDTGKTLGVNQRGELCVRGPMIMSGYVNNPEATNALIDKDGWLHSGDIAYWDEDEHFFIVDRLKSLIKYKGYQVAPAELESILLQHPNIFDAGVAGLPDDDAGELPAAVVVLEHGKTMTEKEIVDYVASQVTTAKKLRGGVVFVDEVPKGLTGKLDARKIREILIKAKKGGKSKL

SMILES | composite z-score (Albumin (Bos taurus)) | composite Z-score [1] | composite z-score [2] | composite z-score [3] | composite z-score [4] | composite z-score [5] | composite z-score [6] | composite z-score (Sam68 (KHDRBS1)) | composite z-score [7] | composite z-score [8] | composite z-score [9] | composite z-score [10] | composite z-score [11] | composite z-score [12] | composite z-score [13] | composite z-score [14] | z-score [15] | composite z-score (Lefty1) | composite z-score [16] | z-score [17]
O=C1C[C@]2(c3ccc([N+](=O)[O-])cc3)C(=O)N(C3CC3)c3cc(CO)ccc3[C@H]2N1CC12CC3CC(CC(C3)C1)C2 | 0.393 | -0.571 (inactive) | -0.213 | -0.0357 | 0.76 | 0.422 | 0.401 | -0.183 | -0.201 | 0.176 | -0.496 | -0.336 | -0.421 | -0.168 | -0.579 | -0.364 | -1.17 | -1.5 | -0.456 | -0.124 (inactive)
C=CC[C@@H](OC(=O)Nc1ccc(SC)cc1)c1ccc(O)c(F)c1 | -0.102 | 0.452 (inactive) | -0.0647 | -0.114 | 0.643 | 0.527 | 0.341 | 0.152 | 0.268 | -0.0538 | 2.11 | 0.57 | 0.274 | 0.221 | 1.06 | 1.11 | -1.12 | 0.394 | 0.904 | -3.58 (inactive)
C=CCC(OC(C)=O)[C@@H]1[C@@H](N(Cc2cc3ccccc3o2)C(=O)Cc2ccc(F)cc2)c2cc(OCCCO)ccc2N1C(=O)Cc1ccc2ccccc2c1 (stereo not given in full) | 0.533 | 0.242 (inactive) | -0.0311 | -0.104 | -0.208 | 0.615 | -0.0657 | -0.39 | -0.21 | 0.296 | -0.748 | -0.682 | -0.308 | 0.397 | 0.0648 | -0.408 | 1.75 | -0.0725 | -0.286 | -0.826 (inactive)
NC(=O)[C@H]1[C@@H]2C(=O)O[C@@H](c3ccccc3)[C@@H](c3ccccc3)N2[C@@H](c2ccc(OCCO)cc2)[C@]12C(=O)Nc1ccc(C#CCCO)cc12 | 0.586 | 0.988 (inactive) | 0.0203 | 0.0252 | 0.537 | 1.26 | 0.204 | 1.16 | 0.0273 | 1.07 | 0.92 | 1.18 | 0.798 | 0.746 | 1.13 | 0.35 | -0.262 | 0.551 | 0.9 | -1.05 (inactive)
COC(=O)c1c(CC[C@@H](CO)NC(=O)N2CCC[C@H]2Cn2cc(C3(O)CCCCC3)nn2)oc(C(C)=O)c1C(=O)OC | 0.844 | 0.506 (inactive) | -0.0328 | -0.0795 | 0.707 | 1.44 | 0.473 | 1.28 | 1.09 | 1.04 | 0.794 | 0.759 | -0.0763 | 0.888 | 0.745 | 1.59 | -0.403 | 1.39 | -0.0239 | 0.97 (inactive)
CN(C)c1ccc(C(O)C2C=CC3C(=O)NC(=O)C3N2Nc2ccccn2)cc1 (stereo not given) | 0.396 | 0.378 (inactive) | -0.0419 | 0.046 | 0.788 | 0.718 | 0.282 | 0.711 | 0.987 | 0.372 | 0.909 | 0.683 | 0.304 | 0.309 | 1.32 | 0.417 | 0.229 | 0.783 | 0.423 | -0.866 (inactive)
CC(C)NC(=O)[C@@]1(C)c2ccccc2C(=O)N(Cc2ccc(OC(F)(F)F)cc2)[C@H]1c1ccc(CO)cc1 | 0.484 | -0.263 (inactive) | -0.367 | -0.0995 | 0.607 | 1.54 | 0.173 | 0.844 | -1.02 | -0.04 | 0.22 | -0.14 | -0.232 | -0.535 | -0.333 | -0.843 | -0.19 | -1.44 | -0.641 | -0.183 (inactive)
CCCCCCCCCCC(O)C1C=CC2C(=O)N(c3ccccc3)C(=O)C2N1Nc1ccc(C#N)cc1 (stereo not given) | 0.957 | 0.338 (inactive) | 0.286 | 0.0169 | 0.562 | 1.53 | 0.906 | 1.34 | -0.842 | 1.12 | -0.0221 | 1.18 | 0.464 | 0.989 | 0.652 | 0.429 | 3.49 | 0.0328 | 1.13 | 0.675 (inactive)
COc1ccc(CCNC(=O)[C@@]2(c3ccc([N+](=O)[O-])cc3)CC(=O)N(C3CCCCC3)[C@@H]2c2ccc(CO)cc2)cc1 | 0.143 | 0.665 (inactive) | 0.245 | 0.0224 | 0.283 | 1.89 | 0.0344 | 1.16 | -0.0865 | 0.952 | 1.84 | 1.22 | 0.757 | 0.393 | 0.695 | 0.373 | 2.09 | -0.381 | 0.793 | -1.74 (inactive)
COc1ccc([Si](C)(C)[C@@H]2[C@@H](CC(=O)N3Cc4ccccc4C[C@H]3CO)O[C@]3(C(=O)N(Cc4ccc(N5C(=O)c6cccc7cccc5c67)cc4)c4ccccc43)[C@H]2C)cc1 | -0.604 | 0.535 (inactive) | 0.171 | -0.0728 | 0.351 | 1.25 | -0.0469 | 1.31 | 1.18 | 0.988 | 0.0827 | 1.18 | 0.949 | 0.706 | 1.33 | 1.59 | 1.2 | 1.11 | 0.323 | -1.05 (inactive)
COC(=O)[C@@]1(Cc2ccc(OC)cc2)[C@H]2c3cc(C(=O)N4CCCC4)n(CCO)c3C[C@H]2CN1C(=O)c1ccccc1 | 0.245 | -0.423 (inactive) | 0.302 | 0.0918 | 0.847 | 2.46 | 0.57 | 0.827 | -0.0307 | 0.716 | 0.603 | 1.18 | 1.05 | 0.875 | 0.113 | -0.2 | -0.117 | -0.539 | 1.03 | 1.01 (inactive)
